Data as given in ChEMBL document CHEMBL1157539, “Thousands of chemical starting points for antimalarial lead identification” (Nature, 2010).

What follows are molecules tested on Plasmodium falciparum (assay: GSK_TCMDC: Inhibition of Plasmodium falciparum 3D7 in whole red blood cells, using parasite LDH activity as an index of growth. Test compounds present at 2uM).
Type: functional
`CN(C)CC(O)COc1ccc(Nc2ncc([N+](=O)[O-])c(Nc3ccccc3O)n2)cc1.O=C(O)C(F)(F)F` (stereo not given) gave an Inhibition of 100%.
In the case of `CCCC(CNCc1ccc(Cl)c(C(F)(F)F)c1)CNc1nc2cnccc2[nH]1.Cl` (stereo not given), the Inhibition is reported as 99%.
For `FC(F)(F)c1cccc2c(NN=Cc3ccccc3)ccnc12`, the Inhibition was 100%.
For `COc1cc(-c2ccccc2)ccc1C(=O)Nc1ccc2c(c1)N(C)CCC2`, the Inhibition was 85%.
`O=C(Nc1ccccc1F)N(CCCn1ccnc1)Cc1csc(-c2ccc(CNCc3ccccc3)cc2)n1.O=C(O)C(F)(F)F` showed an Inhibition of 93%.
For `Cl.N=C(N)NN=Cc1c2ccccc2c(Cl)c2ccc(Cl)cc12`, the Inhibition was 98%.
For `O=C(c1cc(-c2ccco2)n[nH]1)N1CCN(S(=O)(=O)c2ccc(Br)cc2)CC1`, the Inhibition was 95%.
In the case of `O=[N+]([O-])c1cccc(Nc2nccc(-c3cnn4ncccc34)n2)c1`, the Inhibition is reported as 87%.
`CCc1ccc(-c2nc3cc(NC(=O)c4cc([N+](=O)[O-])cc([N+](=O)[O-])c4)ccc3o2)cc1` showed an Inhibition of 93%.
`Cc1cc(NCCCCCCNc2cc(C)nc3c(C)cccc23)c2cccc(C)c2n1.Cl` showed an Inhibition of 100%.
For `O=C(O)C(F)(F)F.O=[N+]([O-])c1cccc(CNCC2CCN(Cc3ccc4ccccc4c3)CC2)c1`, the Inhibition was 100%.
With `COc1c(C2CCN(CCCCNC(=O)c3noc(-c4ccc(C#N)cc4)n3)CC2)ccc2c1CCCC2` the Inhibition was 99%.
In the case of `Cc1cccc2c(C(=O)NC3CCN(Cc4ccccc4)CC3)cc(-c3cccnc3)nc12`, the Inhibition is reported as 81%.
`Cc1cc(N[C@@H](CC(C)C)C(=O)NCc2cccc(F)c2)nc(Nc2ccccc2)n1.O=C(O)C(F)(F)F` was tested, and the Inhibition was 100%.
In the case of `Clc1ccccc1OCc1ccccn1`, the Inhibition is reported as 85%.
Molecule `CCNC[C@H]1CCCN1CCOc1ccc(-n2cnc3cc(-c4ccc(Cl)cc4)sc3c2=O)cc1OC.O=C(O)C(F)(F)F` has an Inhibition of 97%.
`COc1ccc(NC(=O)/C=C/c2ccccc2Cl)cc1OCCN1CCC(Cc2cc3ccccc3[nH]2)CC1.Cl` was tested, and the Inhibition was 92%.
Molecule `Cc1cc(C(=O)Nc2ccc3c(c2)CCN3C2CCN(Cc3cccc(F)c3F)C2)no1` (stereo not given) has an Inhibition of 95%.
`Cc1cccc(NC(=O)c2cnc(N3CCN(c4ccncc4)CC3)c(Cl)c2)c1.O=C(O)C(F)(F)F` showed an Inhibition of 100%.
`CCCCN1CCN(c2cc(NS(=O)(=O)c3ccc(C(=O)Nc4ccc(C(F)(F)F)cc4)cc3)ccc2OC)CC1.O=C(O)C(F)(F)F` was tested, and the Inhibition was 99%.
In the case of `COc1cc2nc(N3CCC(CNC(=O)c4ccc(-c5ccc(C(F)(F)F)cc5)cc4)CC3)nc(N)c2cc1OC`, the Inhibition is reported as 100%.
`CC(C)c1ccc(NC(=O)NCCCC2CCCN(CCCCCNC(=O)/C=C/c3ccc(Cl)c(Cl)c3)C2)cc1` (stereo not given) showed an Inhibition of 90%.
Work on `Cc1ccccc1C1CCN(C2CCC(NC(=O)/C=C/c3cccc(F)c3F)CC2)CC1` (stereo not given) yielded an Inhibition of 89%.
With `Br.CC1(C)NC(N)=NC(=N)N1OCCSc1ccc(Cl)c(Cl)c1` the Inhibition was 96%.
Molecule `O=C(Cc1c[nH]cn1)Nc1cccc(-c2ccc(-c3nc4ccccc4[nH]3)cc2)c1` has an Inhibition of 99%.

These molecules were tested on Plasmodium falciparum (assay: GSK_TCMDC: Inhibition of Plasmodium falciparum Dd2 in whole red blood cells, using parasite LDH activity as an index of growth. Test compounds present at 2uM).
Type: functional
Molecule `Cl.c1ccc2c(NCCCCCCCNc3ccnc4ccccc34)ccnc2c1` has an Inhibition of 94%.
In the case of `Br.CN(CCON1C(=N)N=C(N)NC1(C)C)c1ccccc1`, the Inhibition is reported as 93%.
`NS(=O)(=O)c1cccc(-c2ccc3nccc(-c4cccc(S(N)(=O)=O)c4)c3c2)c1` showed an Inhibition of 99%.
Work on `COc1ccc2nccc(NCC3(O)CCC(NCc4ccc5c(n4)NC(=O)CS5)CC3)c2n1.Cl` (stereo not given) yielded an Inhibition of 23%.
`CC(C)(C)c1nn(-c2ccccc2)c2[nH]c(=O)c(CNCc3ccc4c(c3)OCO4)cc12` gave an Inhibition of 32%.
Work on `Oc1ccc2[nH]c(-c3ccc(OC(F)(F)F)cc3)nc2c1CNC1CCCC1` yielded an Inhibition of 97%.
With `O=C(CCOc1ccccc1)NCC1CCCO1` (stereo not given) the Inhibition was 0%.
Molecule `CC(=O)N(C)/N=C/[C@H](CCc1ccccc1)NC(=O)[C@H](CC(C)C)NC(=O)c1cccc(OCCN2CCOCC2)c1` has an Inhibition of 65%.
`Cc1ccc(NC(=O)c2cc(S(=O)(=O)NC(C)(C)C)ccc2C)nc1` gave an Inhibition of 80%.
Molecule `CCSc1nc2sc3c(c2c(=O)n1-c1ccccc1)CCN(C)C3` has an Inhibition of 71%.
Work on `Cc1cc2ncn(-c3nccc(NCc4ccc(F)c(C)c4)n3)c2cc1C.O=C(O)C(F)(F)F` yielded an Inhibition of 82%.
`CCc1ccc(CN2CCCCC(NC(=O)c3cc(-c4ccccc4F)cs3)C2)cc1.O=C(O)C(F)(F)F` (stereo not given) gave an Inhibition of 12%.
Molecule `Br.CC1(C)NC(N)=NC(=N)N1OCc1cccs1` has an Inhibition of 0%.
Work on `Cc1cccc2nc(-c3cccc(-c4ccc(NC(=O)Nc5ccc(Cl)cc5)cc4)c3)[nH]c12` yielded an Inhibition of 96%.
`COc1cc2c(cc1S(=O)(=O)c1ccc(NC(=O)c3cc4ccccc4s3)cc1)CCN(C)CC2` gave an Inhibition of 88%.
Work on `CN(C)CC(O)COc1ccc(Nc2ncc([N+](=O)[O-])c(Nc3ccccc3O)n2)cc1.O=C(O)C(F)(F)F` (stereo not given) yielded an Inhibition of 20%.
In the case of `CCCC(CNCc1ccc(Cl)c(C(F)(F)F)c1)CNc1nc2cnccc2[nH]1.Cl` (stereo not given), the Inhibition is reported as 8%.
For `FC(F)(F)c1cccc2c(NN=Cc3ccccc3)ccnc12`, the Inhibition was 90%.
`COc1cc(-c2ccccc2)ccc1C(=O)Nc1ccc2c(c1)N(C)CCC2` showed an Inhibition of 75%.
Work on `O=C(Nc1ccccc1F)N(CCCn1ccnc1)Cc1csc(-c2ccc(CNCc3ccccc3)cc2)n1.O=C(O)C(F)(F)F` yielded an Inhibition of 26%.
With `Cl.N=C(N)NN=Cc1c2ccccc2c(Cl)c2ccc(Cl)cc12` the Inhibition was 89%.
Molecule `O=C(c1cc(-c2ccco2)n[nH]1)N1CCN(S(=O)(=O)c2ccc(Br)cc2)CC1` has an Inhibition of 90%.
Work on `O=[N+]([O-])c1cccc(Nc2nccc(-c3cnn4ncccc34)n2)c1` yielded an Inhibition of 74%.
In the case of `CCc1ccc(-c2nc3cc(NC(=O)c4cc([N+](=O)[O-])cc([N+](=O)[O-])c4)ccc3o2)cc1`, the Inhibition is reported as 12%.
With `Cc1cc(NCCCCCCNc2cc(C)nc3c(C)cccc23)c2cccc(C)c2n1.Cl` the Inhibition was 9%.
Work on `O=C(O)C(F)(F)F.O=[N+]([O-])c1cccc(CNCC2CCN(Cc3ccc4ccccc4c3)CC2)c1` yielded an Inhibition of 42%.
In the case of `COc1c(C2CCN(CCCCNC(=O)c3noc(-c4ccc(C#N)cc4)n3)CC2)ccc2c1CCCC2`, the Inhibition is reported as 0%.
Work on `Cc1cccc2c(C(=O)NC3CCN(Cc4ccccc4)CC3)cc(-c3cccnc3)nc12` yielded an Inhibition of 10%.
With `Cc1cc(N[C@@H](CC(C)C)C(=O)NCc2cccc(F)c2)nc(Nc2ccccc2)n1.O=C(O)C(F)(F)F` the Inhibition was 76%.
With `Clc1ccccc1OCc1ccccn1` the Inhibition was 2%.
Molecule `CCNC[C@H]1CCCN1CCOc1ccc(-n2cnc3cc(-c4ccc(Cl)cc4)sc3c2=O)cc1OC.O=C(O)C(F)(F)F` has an Inhibition of 39%.
In the case of `COc1ccc(NC(=O)/C=C/c2ccccc2Cl)cc1OCCN1CCC(Cc2cc3ccccc3[nH]2)CC1.Cl`, the Inhibition is reported as 8%.
`Cc1cc(C(=O)Nc2ccc3c(c2)CCN3C2CCN(Cc3cccc(F)c3F)C2)no1` (stereo not given) was tested, and the Inhibition was 94%.
With `Cc1cccc(NC(=O)c2cnc(N3CCN(c4ccncc4)CC3)c(Cl)c2)c1.O=C(O)C(F)(F)F` the Inhibition was 54%.
For `CCCCN1CCN(c2cc(NS(=O)(=O)c3ccc(C(=O)Nc4ccc(C(F)(F)F)cc4)cc3)ccc2OC)CC1.O=C(O)C(F)(F)F`, the Inhibition was 20%.
With `COc1cc2nc(N3CCC(CNC(=O)c4ccc(-c5ccc(C(F)(F)F)cc5)cc4)CC3)nc(N)c2cc1OC` the Inhibition was 100%.
In the case of `CC(C)c1ccc(NC(=O)NCCCC2CCCN(CCCCCNC(=O)/C=C/c3ccc(Cl)c(Cl)c3)C2)cc1` (stereo not given), the Inhibition is reported as 42%.
`Cc1ccccc1C1CCN(C2CCC(NC(=O)/C=C/c3cccc(F)c3F)CC2)CC1` (stereo not given) was tested, and the Inhibition was 45%.
Molecule `Br.CC1(C)NC(N)=NC(=N)N1OCCSc1ccc(Cl)c(Cl)c1` has an Inhibition of 95%.
For `O=C(Cc1c[nH]cn1)Nc1cccc(-c2ccc(-c3nc4ccccc4[nH]3)cc2)c1`, the Inhibition was 72%.
